In PubChem BioAssay:
Values without a mark were called inactive. The source made the active and inactive calls. Rule as the data show it, unless noted: active = inhibition above about 28%; inactive = the rest.

What was measured:
[1] = molecular target: Nuclear receptor coactivator 3 (Homo sapiens) (UniProt Q9Y6Q9); experiment: NCOA3 GAL4-fusion reporter inhibition – cell-based, luminescence, quadruplicate, confirmation (AID 588792;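 active = mean inhibition over 43.08%, the solvent-only control mean plus 3 SD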;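 also: 0% = DMSO treated cells and 100% = gossypol at 36 µM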); conditions: HEK293 GAL4-SRC3 luciferase reporter, at 3.6 µM, active compounds read high
[2] = test system: transactivating tegument protein VP16 (Human herpesvirus 1), Gal4-VP16 luciferase reporter; experiment: repression of VP16-driven luciferase reporter – cell-based, luminescence, high throughput, counter-screen for SRC3 inhibitor project (AID 588794; in the data active = inhibition above about 30%); conditions: mammalian cells, at 3.6 µM, active compounds read high
[3] = StAR promoter reporter inhibitors, counter-screen for LRH-1 inverse agonist project, cell-based, luminescence, high throughput (AID 651611); conditions: StAR promoter luciferase reporter counterscreen, at 3.6 µM, active compounds read high
[4] = molecular target: Nuclear receptor subfamily 5 group A member 2 (Homo sapiens) (UniProt O00482); experiment: NR5A2 activity suppression in reporter cells – cell-based, luminescence, confirmation (AID 651613; in the data active = inhibition above about 42%;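 also: HEK293T cells co-transfected with LRH-1 and StAR promoter luciferase reporter; 0% = vehicle wells and 100% = parental cells lacking receptor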); conditions: cell-based LRH-1 luciferase reporter, inverse agonism; at 3.6 µM; active compounds read high
[5] = molecular target: Steroidogenic factor 1 (Homo sapiens) (UniProt Q13285); experiment: inverse agonism at SF1 nuclear receptor – cell-based, luminescence, high throughput, counter-screen for LRH-1 inverse agonist project (AID 651614; in the data active = inhibition above about 44%;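 also: cells cotransfected with StAR promoter reporter and SF1 expression vector; 0% = vehicle on cells with receptor and 100% = vehicle on cells lacking receptor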); conditions: cell-based SF1 luciferase reporter, at 3.6 µM, active compounds read high
[6] = compounds suppressing VP16-driven luciferase signal – cell-based, luminescence, high throughput, counter-screen for LRH-1 inverse agonist project (AID 651615; in the data active = inhibition above about 33%); conditions: Gal4-VP16 luciferase reporter cells, at 3.6 µM, active compounds read high

Sequence of Nuclear receptor coactivator 3 (Homo sapiens) (Q9Y6Q9 whole entry, looked up, the tested form may be a part): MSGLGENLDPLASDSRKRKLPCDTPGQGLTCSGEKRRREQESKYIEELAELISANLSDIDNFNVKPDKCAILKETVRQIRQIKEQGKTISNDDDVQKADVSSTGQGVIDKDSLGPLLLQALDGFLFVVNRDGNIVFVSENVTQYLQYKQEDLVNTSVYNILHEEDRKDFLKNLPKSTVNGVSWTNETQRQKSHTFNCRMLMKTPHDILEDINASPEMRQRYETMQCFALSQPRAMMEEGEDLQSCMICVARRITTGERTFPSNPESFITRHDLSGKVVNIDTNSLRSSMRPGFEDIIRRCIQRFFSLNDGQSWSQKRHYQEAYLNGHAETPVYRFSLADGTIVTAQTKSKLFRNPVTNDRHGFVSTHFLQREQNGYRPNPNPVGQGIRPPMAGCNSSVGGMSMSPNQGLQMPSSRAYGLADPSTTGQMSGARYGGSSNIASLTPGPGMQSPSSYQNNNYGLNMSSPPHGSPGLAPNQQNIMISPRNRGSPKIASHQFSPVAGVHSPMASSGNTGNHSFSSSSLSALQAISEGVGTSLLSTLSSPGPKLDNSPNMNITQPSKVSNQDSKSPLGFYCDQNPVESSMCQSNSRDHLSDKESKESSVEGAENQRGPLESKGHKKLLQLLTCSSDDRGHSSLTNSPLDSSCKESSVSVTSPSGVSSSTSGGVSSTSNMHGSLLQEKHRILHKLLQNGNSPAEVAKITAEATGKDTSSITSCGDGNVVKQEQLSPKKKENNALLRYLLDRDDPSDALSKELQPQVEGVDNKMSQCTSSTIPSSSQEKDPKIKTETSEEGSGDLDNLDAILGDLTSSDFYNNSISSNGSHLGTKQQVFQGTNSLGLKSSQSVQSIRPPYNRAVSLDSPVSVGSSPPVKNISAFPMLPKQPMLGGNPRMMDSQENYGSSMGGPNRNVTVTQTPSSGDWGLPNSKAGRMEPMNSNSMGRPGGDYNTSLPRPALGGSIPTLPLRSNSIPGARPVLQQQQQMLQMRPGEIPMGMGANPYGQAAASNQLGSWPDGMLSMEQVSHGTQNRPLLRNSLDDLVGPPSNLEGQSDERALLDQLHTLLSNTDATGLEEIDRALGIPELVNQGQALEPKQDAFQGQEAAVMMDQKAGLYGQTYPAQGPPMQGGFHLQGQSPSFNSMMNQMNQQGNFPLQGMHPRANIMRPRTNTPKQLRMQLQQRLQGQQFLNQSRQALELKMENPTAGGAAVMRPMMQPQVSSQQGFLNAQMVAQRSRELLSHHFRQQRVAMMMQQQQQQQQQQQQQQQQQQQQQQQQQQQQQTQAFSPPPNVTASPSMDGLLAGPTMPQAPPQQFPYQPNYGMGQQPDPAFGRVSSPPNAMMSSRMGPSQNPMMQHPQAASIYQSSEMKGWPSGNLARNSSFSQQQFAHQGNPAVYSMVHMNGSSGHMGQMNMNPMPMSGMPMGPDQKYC
Sequence of Steroidogenic factor 1 (Homo sapiens) (Q13285 whole entry, looked up, the tested form may be a part): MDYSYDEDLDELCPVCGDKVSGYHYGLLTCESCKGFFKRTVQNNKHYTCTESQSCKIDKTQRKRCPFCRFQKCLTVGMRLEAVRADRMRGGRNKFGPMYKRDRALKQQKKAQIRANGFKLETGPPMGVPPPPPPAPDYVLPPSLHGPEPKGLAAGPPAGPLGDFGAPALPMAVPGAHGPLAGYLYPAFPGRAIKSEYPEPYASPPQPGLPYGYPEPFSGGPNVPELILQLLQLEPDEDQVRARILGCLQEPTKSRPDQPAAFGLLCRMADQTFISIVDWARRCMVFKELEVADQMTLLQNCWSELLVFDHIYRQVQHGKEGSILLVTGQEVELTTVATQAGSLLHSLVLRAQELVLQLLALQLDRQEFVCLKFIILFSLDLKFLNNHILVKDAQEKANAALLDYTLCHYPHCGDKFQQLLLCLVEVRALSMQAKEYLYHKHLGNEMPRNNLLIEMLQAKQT
Sequence of Nuclear receptor subfamily 5 group A member 2 (Homo sapiens) (O00482 whole entry, looked up): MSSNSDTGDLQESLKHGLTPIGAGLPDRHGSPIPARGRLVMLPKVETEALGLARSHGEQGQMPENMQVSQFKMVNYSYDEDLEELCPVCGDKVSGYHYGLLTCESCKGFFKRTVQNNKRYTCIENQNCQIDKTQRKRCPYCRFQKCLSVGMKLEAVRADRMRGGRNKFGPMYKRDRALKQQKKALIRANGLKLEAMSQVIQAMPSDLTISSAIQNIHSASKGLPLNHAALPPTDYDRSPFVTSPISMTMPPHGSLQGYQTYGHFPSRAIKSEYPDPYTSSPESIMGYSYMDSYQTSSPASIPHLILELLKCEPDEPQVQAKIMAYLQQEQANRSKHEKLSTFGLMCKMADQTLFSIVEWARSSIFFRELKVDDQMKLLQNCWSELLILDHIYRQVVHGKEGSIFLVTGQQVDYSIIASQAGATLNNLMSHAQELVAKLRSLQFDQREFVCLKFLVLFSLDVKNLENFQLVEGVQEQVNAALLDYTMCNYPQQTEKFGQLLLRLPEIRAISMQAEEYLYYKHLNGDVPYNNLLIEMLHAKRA

| Structure (SMILES) | inhibition [1] | inhibition [2] | inhibition [3] | inhibition [4] | inhibition [5] | inhibition [6] |
| --- | --- | --- | --- | --- | --- | --- |
| C#CC(=O)N(c1ccc(OC)c(OC)c1)C(C(=O)NC1CCCC1)c1cccs1 (configuration not stated) | 25.2% | -2.4% | 17.7% | 57.3% (active) | 35.4% | 10.9% |
| O=C(N/N=C\c1ccc([N+](=O)[O-])s1)c1cncc(Br)c1 | 32.5% | 22.9% | 57.4% (active) | 79.7% (active) | 72.9% (active) | 56.9% (active) |
| O=[N+]([O-])c1ccc(O)c(/C=N/Nc2nc3ccccc3[nH]2)c1 | 64% (active) | 62.7% (active) | 80.6% (active) | 97.5% (active) | 84.3% (active) | 83% (active) |
| COc1ccc(-c2n(Cc3ccccc3)c3ccccc3[n+]2Cc2ccccc2)cc1 | 64% (active) | 66.2% (active) | 76.3% (active) | 109% (active) | 90.3% (active) | 94.4% (active) |
| N=c1c2c(n(Cc3ccccc3)c3c1CCC3)CCC2 | 19.5% | 44.1% (active) | 37.3% (active) | 79.2% (active) | 72.9% (active) | 62.4% (active) |
| COc1ccc(OC)c(NC(=O)c2nnn(Cc3ccccc3C)c2N)c1 | 4.83% | 29.9% (active) | 20.2% | 44.5% (active) | 52.9% (active) | 57.3% (active) |
| C[n+]1c2n(c3ccccc31)N=C(c1cc(C(C)(C)C)c(O)c(C(C)(C)C)c1)CS2 | 81.1% (active) | 84.6% (active) | 81.7% (active) | 106% (active) | 95% (active) | 90% (active) |
